The record followed here is PubChem BioAssay AID2314 (National Center for Advancing Translational Sciences (NCATS), 2010).

The campaign covered roughly 300,000 compounds. About 37,000 (12%) were called active. For the sample, actives were picked, then their nearest neighbours and some compounds at random. A number with no mark means an inactive call. No stated cut-off is given here; in the data, active means max response mostly above about 13% (no sharp cut-off); inactive means mostly below about 14%.

This assay is described as follows: Cycloheximide Counterscreen for Small Molecule Inhibitors of Shiga Toxin. Further: read at 38.3 µM for the half of the compounds with a filed dose; 0% is about no effect. The following applies: cell reporter, cycloheximide protein synthesis inhibition counterscreen; active compounds read high. (In general: A counterscreen serves to expose hits that act by an unwanted route or on another target.)
As to `CCN(C(=O)CN1CCN(Cc2ccccc2)CC1)c1c(N)n(Cc2ccccc2)c(=O)[nH]c1=O`, the max response was -1.94%.

For the compound `Cc1[nH]c(C)c(S(=O)(=O)N2CCN(c3cccc(C(F)(F)F)c3)CC2)c1C(=O)N1CCCCC1`, the max response was 0.664%.

For `N#Cc1c(-c2ccccc2)cc(-c2ccccc2)nc1SCC(=O)O`, the max response was -2.46%.

`CS(=O)(=O)Nc1ccccc1N=C(c1ccccc1)c1ccccc1`: the max response was -4.16%.

On to `O=C(Cn1cc(C(F)(F)F)ccc1=O)N/N=C/c1ccc(Cl)cc1Cl`, for which the max response was -2%.

For the compound `CC(=O)c1ccc(NC(=O)c2ccc3c(Cl)c4c(nc3c2)CCCC4)cc1`, the max response is -0.107%.

With `CCOc1cc(-c2noc(CCCC(=O)NC3CCCCC3)n2)ccc1OC`, the max response is -3.29%.

Regarding `O=C(Nc1sc2c(c1-c1nc3ccccc3[nH]1)CCCC2)C1CC1`, the max response was 16.7%.

On to `Fc1ccc(-c2ccc(CNCc3ccccn3)o2)cc1Cl`, for which the max response was 11.4%.

In the case of `C=CCNC(=O)c1ccc2c3n(nc2c1)-c1ccc(C)cc1CO3`, the max response is 34.5% (active).

On to `Cc1ccc(OCC(=O)N2CCN(C(=O)c3cccnc3)CC2)cc1`, for which the max response is -5.2%.

Take `CC1(C)Cc2c(cnn2-c2cccc(F)c2)C(NC(=O)c2cc[n+]([O-])cc2)C1` (centres undefined): the max response was -3.06%.

As for `O=C(N/N=C/c1ccoc1)c1ccc(Cl)cc1Cl`, the max response is 28.2% (active).

Turning to `O=C(NNC(=S)Nc1ccc(F)cc1)[C@H]1C[C@@H]1c1ccccc1`, the max response was -2.55%.

Turning to `CCOC(=O)N/N=C/c1cn(Cc2ccccc2Cl)c2ccccc12`, the max response is 4.93%.

As for `Cc1cccc(OC(=O)c2sc3ncn(C)c(=O)c3c2C)c1`, the max response is 32.8% (active).

Take `Cc1ccc2nc(Nc3ccccc3)cc(C)c2c1`: the max response is 51.1% (active).

For the compound `CC1(C)CC(CC(=O)O)C(=O)O1` (centres undefined), the max response is -0.893%.

With `O=C(CSCc1ccc(Cl)cc1)N1CCCCC1`, the max response was 44.9% (active).

Take `Cc1ccc(C(CNC(=O)Nc2ccccc2)N2CCN(C)CC2)cc1` (centres undefined): the max response was -1.45%.

As to `CC(=O)Cc1nsc(NC(=O)c2ccc(Cl)cc2Cl)n1`, the max response was 27.8%.

`CCCC(=O)Nc1cccc(-c2cn3ccsc3n2)c1`: the max response is 27.2% (active).

Regarding `O=C(CN1CCC(O)(c2cccc(C(F)(F)F)c2)CC1)NCCc1ccccc1`, the max response is -0.807%.

In the case of `O=C(O)c1ccccc1C(=O)NC1=NN(c2ccccc2)CC1`, the max response was -1.86%.

Turning to `COc1ccc(C(=O)Nc2nc(-c3ccc(S(=O)(=O)N4CCOCC4)cc3)cs2)cc1`, the max response is 0.36%.

`C/C(=N\Nc1nncc2ccccc12)c1ccc(Cl)c([N+](=O)[O-])c1`: the max response was 17.3% (active).

With `COc1ccc(CCNC(=O)c2c(C)nn(-c3ccccc3)c2Cl)cc1`, the max response was -2.65%.

For the compound `O=C(c1ccc(F)cc1)C1CCN(Cc2cn[nH]c2-c2ccccc2)CC1`, the max response was -1.57%.

Take `Cc1ccc(S(=O)(=O)c2nc(-c3cccs3)oc2NCc2cccnc2)cc1`: the max response is 7.52%.

Regarding `COc1ccc(Nc2nc(-c3ccccc3)cs2)cc1`, the max response is 46.6% (active).

Take `CCOCCCNC(=O)C1(O)c2cc(Br)ccc2NC(=O)N1c1ccc(C)c(C)c1` (centres undefined): the max response was -2.74%.

On to `COc1cccc(-c2nc(S(=O)(=O)c3ccccc3)c(N3CCOCC3)o2)c1`, for which the max response is -1.61%.

With `CCc1cccc(CC)c1NC(=S)Nc1ccc2cn[nH]c2c1`, the max response is -0.951%.

For `Cc1ccccc1NC(=O)NCc1ccco1`, the max response was 9.11%.

In the case of `C=CCNC(=O)c1ccccc1NC(=O)c1ccc(Cl)c(S(=O)(=O)Nc2cccc(C)c2C)c1`, the max response was 1.27%.

Regarding `COc1ccc(NC(=O)c2sccc2SCC#N)cc1`, the max response was 40% (active).

Consider `CCS(=O)(=O)C1=NSC2=NC(=O)/C(=C\c3ccc(OS(=O)(=O)c4ccccc4)cc3)C(=N)N21`, for which the max response was 23.1% (active).

For the compound `Cc1ccc(CNC(=O)[C@@H](NC(=O)Cc2ccccc2)C(C)C)cc1`, the max response was 3.51%.

Regarding `O=c1[nH]c2ccc(S(=O)(=O)N3CCCC3)cc2[nH]1`, the max response was -1.27%.

Regarding `O=C(NCCCn1ccnc1)c1cc2c(s1)CCCC2`, the max response was -2.62%.

`COc1ccccc1N1CC(C(=O)Nc2nnc(SCC(=O)NC(C)C)s2)CC1=O` (centres undefined): the max response is -0.494%.

`O=C(Cc1ccccc1)Nc1c(Cl)ccc2nsnc12`: the max response is -0.56%.

As for `CCOc1cccc(NC(=O)C2CCCN(S(=O)(=O)c3ccc(OC)cc3)C2)c1` (centres undefined), the max response is 2.3%.

For the compound `N#Cc1ccccc1S(=O)(=O)N1CCN(C(=O)c2cc(-c3ccccc3)nn2-c2ccccc2)CC1`, the max response was -0.928%.

As for `Cc1ccccc1OCC(=O)Nc1nnc(S(=O)(=O)N2CCCC2)s1`, the max response was 1.8%.

Regarding `C=CCN(C(=O)Nc1ccc2oc(C)nc2c1)c1ccccc1`, the max response was 44.6% (active).

Take `COc1ccc(NC(=O)CCNC(=O)Cn2cnc3sc4c(c3c2=O)CCCC4)cc1OC`: the max response is -3.75%.

As for `O=C(Nc1ccc(S(=O)(=O)N2CCc3ccccc3C2)cc1)c1ccccc1`, the max response was -1.47%.

For the compound `CCn1c2ccccc2c2cc(NC(=O)COC(=O)c3ccccc3Br)ccc21`, the max response was 1.49%.

Turning to `CCN(CC(=O)Nc1ccc2c(c1)OCO2)S(=O)(=O)c1ccccc1`, the max response is -0.651%.

Turning to `CCCN1C2CCCC1CC(NC(=O)c1cccc(OC)c1)C2` (centres undefined), the max response is 0.249%.

Take `O=C(NC(=S)N1CCN(Cc2ccccc2)CC1)c1ccccc1`: the max response is 10.6%.

As to `CSc1ncccc1C(=O)N1CCCC(CCC(=O)NCc2ccccc2F)C1` (centres undefined), the max response was -1.29%.

Turning to `c1c2c(cc3sc(N4CCCCC4)nc13)OCCO2`, the max response was 25.6% (active).

As for `COc1ccc(C2Nc3ccccc3C(=O)N2c2ccc(F)cc2)cc1Cn1nnc2ccccc21` (centres undefined), the max response is 2.31%.

`NC(=O)c1ccccc1NC(=O)c1ccccc1F`: the max response is 14.9%.

For the compound `CCC(C)c1ccc(NC(=S)N2CCCC2)cc1` (centres undefined), the max response is 35.2% (active).

Regarding `CC1(c2cccc([N+](=O)[O-])c2)CC(C)(C)N(C(=O)c2ccccc2)c2ccccc21` (centres undefined), the max response was 4.81%.

As for `S=c1[nH]nc(Nc2ccccc2)s1`, the max response was 1.07%.

As to `N#CCC(=O)N/N=C/c1ccc(SCC(=O)Nc2ccccc2)o1`, the max response was 2.34%.

On to `Cc1cccc(NC(=O)c2cc(N3C(=O)CCC3=O)ccc2Cl)n1`, for which the max response was -1.19%.

Consider `O=C(Nc1ccccc1)c1ccc2c(c1)OCCCO2`, for which the max response is 41.3% (active).

As to `Cc1nnc(SCc2nc3ccccc3nc2C)s1`, the max response was -3.4%.

As for `COc1cccc(/C=C(/CC(=O)Nc2ccc(N3CCOCC3)cc2)c2nc3ccccc3s2)c1`, the max response is 50.5% (active).

In the case of `CN(C)c1ccc(-n2cccc2/C=C2/SC(=Nc3ccc(F)cc3)NC2=O)cc1`, the max response is 1.13%.

Consider `Cc1nn2c(c1-c1ccccc1)N=C(c1ccco1)CC2c1ccccc1` (centres undefined), for which the max response was 20.9% (active).

Consider `CC(C)[C@H](NC(=O)OCc1ccccc1)C(=O)OCc1ccccc1`, for which the max response was -4.84%.

As to `COc1ccc(CCNc2nc(-c3cccc(NC(C)=O)c3)cs2)cc1OC`, the max response was 10.5%.

Regarding `COc1cc(OC)cc(C(=O)Nc2ccc(-c3nc4ccccc4o3)c(O)c2)c1`, the max response is 24.8% (active).

For the compound `O=C(Nc1cc(=O)[nH]c2ncnn12)c1ccccc1Cl`, the max response was -7.22%.

With `COc1ccc(-c2nnc(SC(C)C#N)o2)cc1` (centres undefined), the max response was 27.2%.

`CC(=O)Nc1ccc(NC(=O)COc2ccc(-c3ccccc3)cc2)cc1`: the max response was 1.23%.

`O=C(/C=C/c1ccco1)NC(=S)N1CCCCC1`: the max response is 25.7% (active).

Turning to `CCCCC(C(=O)OCC(=O)c1ccc(OC)cc1)N1C(=O)c2ccccc2C1=O` (centres undefined), the max response was 1.39%.

Consider `Cc1cc(C)n(CC(O)COc2ccc(C(C)(C)C)cc2)n1` (centres undefined), for which the max response was 10.5%.

Regarding `COC(=O)c1ccc(C(NC(=O)OCc2ccccc2)/C(F)=C/[C@@H](C)C(=O)O)cc1` (some centres undefined), the max response was 6.37%.

For the compound `CC1CCN(C2=NC(=O)/C(=C/c3ccc(O)cc3)S2)CC1`, the max response is 31.9% (active).

In the case of `O=C(NNc1ccccc1Cl)C(O)(c1cccc(C(F)(F)F)c1)c1cccc(C(F)(F)F)c1`, the max response is -4.75%.

Take `COC(=O)/C=C/C(=O)NCc1ccco1`: the max response was -1.68%.

For `COc1cccc(OC)c1C(=O)N1CCN(Cc2cccnc2)CC1`, the max response is -3.44%.

In the case of `Brc1ccc2c(c1)[C@H]1OCC[C@H]1[C@@H](c1cccs1)N2`, the max response was 8.72%.

As for `O=C(C[n+]1ccccc1)N/N=C/c1ccc(O)cc1`, the max response is -3.62%.

Turning to `CC(=O)Nc1ccc(C(=O)/C=C/c2ccc[nH]2)cc1`, the max response was 49.8% (active).

As to `O=c1[nH]c(-c2cccs2)nc2ccccc12`, the max response is 20%.

With `NC(=O)CN1CCCC1c1ccc2c(c1)OCCO2` (centres undefined), the max response was 10.4%.

Take `CCOC(=O)C1CCCN(CCSc2ccc(C)cc2)C1` (centres undefined): the max response was 0.771%.

Take `CC(C)c1ccc(OCC(O)CN2CCN(c3ccccn3)CC2)cc1` (centres undefined): the max response is -1.42%.

`COCCN(C(=S)Nc1cccc(Cl)c1C)C(C)c1ccco1` (centres undefined): the max response is 5.55%.

`Cc1nonc1NC(=O)CSc1nc2ccccc2cc1C#N`: the max response is 29.2%.

Turning to `O=C(Nc1ccccc1N1CCCCC1)c1ccc2nccnc2c1`, the max response is -1.32%.

On to `CN(C)c1cc(-c2ccc(F)cc2)oc(=O)c1Cl`, for which the max response is 2.21%.

For `O=C(O)CC1=C(Nc2ccccc2)C(=O)N(c2ccccc2)C1c1ccc(Cl)cc1` (centres undefined), the max response is 38.1% (active).

As to `O=C(O)c1cc(S(=O)(=O)N(Cc2ccccc2)c2ccccc2)ccc1Cl`, the max response was -0.844%.

For the compound `O=C(CSc1ncn[nH]1)Nc1nc(-c2cccc([N+](=O)[O-])c2)cs1`, the max response is 2.28%.

`O=C(COc1ccc(Cl)cc1Cl)NCCCNC(=O)c1cnccn1`: the max response was -1.68%.

Consider `Cc1cc(NC(=O)CCC2COc3ccccc3O2)no1` (centres undefined), for which the max response was 14.1% (active).

On to `C/C(=N\NS(=O)(=O)c1cccc([N+](=O)[O-])c1)c1cc2ccccc2o1`, for which the max response is 1.29%.

As to `Oc1ccc(N=Cc2c(O)ccc3ccccc23)cc1`, the max response is 4.29%.

Consider `Cc1ccc(SCCC(=O)NCc2ccccn2)cc1`, for which the max response is -2.86%.
